The panel holds about 83,000 compounds, 20% with a hit somewhere; the sample as a whole holds those more often.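 How to read the values: 0–100, growth inhibition (40 = 60% inhibited); 0, no net growth; -100 to 0, cell death (-40 = 40% of starting cells died; -100 = all dead).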 Values without a mark were called inactive. Active and inactive are the calls of the source. Rule for the calls: active = growth percent below 10; inactive = the rest.
Key:
Assay in all cases: NCI-60 one-dose screen, 48 h (100 = growth as untreated, 0 = no growth, -100 = all killed)
Settings in all cases: 10 µM unless noted
[1] = system: HCT-15 colon
[2] = system: HT29 colon
[3] = system: SNB-75 CNS
[4] = system: SNB-19 CNS
[5] = system: SK-MEL-5 melanoma
[6] = system: UACC-62 melanoma
[7] = system: LOX IMVI melanoma
[8] = system: SK-MEL-28 melanoma
[9] = system: SK-MEL-2 melanoma
[10] = system: EKVX NSCLC
[11] = system: SN12C renal
[12] = system: UO-31 renal
[13] = system: TK-10 renal
[14] = system: ACHN renal
[15] = system: A498 renal
[16] = system: CCRF-CEM leukemia
[17] = system: MOLT-4 leukemia
[18] = system: CAKI-1 renal
[19] = system: PC-3 prostate
[20] = system: U251 CNS

Compound | growth [1] | growth [2] | growth [3] | growth [4] | growth [5] | growth [6] | growth [7] | growth [8] | growth [9] | growth [10] | growth [11] | growth [12] | growth [13] | growth [14] | growth [15] | growth [16] | growth [17] | growth [18] | growth [19] | growth [20]
COc1ccc(-c2nc3ccc(-c4nc5ccc(N6CCN(c7ccc(F)cc7)CC6)cc5[nH]4)cc3[nH]2)cc1OC | 44.7% | 44.3% | 64.3% | 117% | 65.6% | 60.6% | 37.1% | 90.6% | 109% | 99.6% | 80.7% | 89% | 133% | 62.3% | 98.3% | 20.9% | 27.9% | – | – | –
C=C(C)[C@@H]1CC[C@]2(C(N)=O)CC[C@]3(C)[C@H](CC[C@@H]4[C@@]5(C)C/C(=C/c6ccco6)C(=O)C(C)(C)[C@@H]5CC[C@]43C)[C@@H]12 | 86.9% | 98.5% | 89.5% | 94.5% | 96.5% | 80.2% | 88.4% | 99.6% | 99.5% | 89.8% | 96.1% | 84.4% | 105% | 84.4% | 104% | 93.4% | 79.7% | 59% | – | –
O=C1c2cccc3cccc(c23)C(=O)N1CCCCCN1CCN(CCCCCOc2ccc(-c3nc4ccc(N5CCOCC5)cc4[nH]3)cc2)CC1 | 80.4% | 44.3% | 112% | 129% | 96.7% | 75% | 56.4% | 95.7% | 87.4% | – | 108% | 4.03% (active) | 106% | 111% | 117% | -17.9% (active) | -54.4% (active) | 59.4% | – | –
N#Cc1c(-c2ccc(Cl)cc2)nc(NN=Cc2ccco2)nc1N1CCOCC1 | 80.3% | 87% | 10.3% | 80% | 80.9% | 58.2% | 78.7% | 65.9% | 82.3% | 46.5% | 82.1% | 27.1% | 68.8% | 76.7% | -19.9% (active) | 88.7% | 83% | 62.8% | – | –
O=C1/C(=C/C(Cl)=C/c2ccccc2)SC(=S)N1CCc1ccc(O)cc1 | 2.94% (active) | 1.54% (active) | 17.3% | 6.88% (active) | -47.6% (active) | -24.7% (active) | -79.2% (active) | -26% (active) | 12.8% | 11% | – | -84.5% (active) | 16.8% | -73.4% (active) | -0.593% (active) | 9.68% (active) | 9.33% (active) | -15.7% (active) | – | –
COc1cc(/C=C/c2cc(O)c3cc(C(C)=O)c(=O)oc3c2)cc2c1O[C@]1(C)CC[C@@H](O)C(C)(C)[C@H]1C2 | 14.4% | 60.5% | -8.02% (active) | 48.1% | -96.8% (active) | -11.7% (active) | 18.8% | -0.116% (active) | 50.1% | 59.3% | 64.7% | -42.8% (active) | 97.9% | 40.9% | -51.5% (active) | 22.1% | -5.7% (active) | 29.8% | – | –
CCN(CC)c1ccc(-c2cc(-c3cc(OC)c(OC)c(OC)c3)nc(N3CCOCC3)c2C#N)cc1 | 10.7% | 2.21% (active) | 29.8% | 79% | -83.3% (active) | -58% (active) | -77.3% (active) | 21.8% | – | 36.3% | – | – | 49.4% | 19.5% | 34.5% | – | 18.8% | 1.28% (active) | – | –
O=C1CC(=NCC(=O)n2c(-c3ccccc3)nc3ccccc32)NN1 | 99.1% | 108% | 66.6% | 97.7% | 96.6% | 94.9% | 89.9% | 118% | 98.7% | 77.5% | 99% | 69.3% | 155% | 93.3% | 56.1% | 107% | 103% | 75.9% | – | –
COc1cccc(/C=N/NC(=O)c2ccccc2Nc2ccnc(C(F)(F)F)c2)c1O | 28.4% | 51.3% | 19.6% | 21.1% | -33.1% (active) | -24.2% (active) | 4.88% (active) | 23% | – | 10.5% | 21.2% | 7.6% (active) | 28.7% | 5.22% (active) | -13% (active) | – | 34.1% | -2.16% (active) | – | –
COc1cccc2c1C(=O)c1c(O)c3c(c(O)c1C2=O)C[C@](O)(C(=O)CO)C[C@H]3O[C@@H]1C[C@@H](NC(=O)CCCN(C)C2(c3ccc(F)cc3)CC3CCC2C3)[C@H](O)[C@@H](C)O1 (some centres undefined) | 3.39% (active) | -61.2% (active) | 30% | -66% (active) | – | – | -94.4% (active) | – | 47.1% | -46.3% (active) | – | 71.7% | 54.6% | -86% (active) | 52.5% | -29% (active) | -37% (active) | 61.9% | -76.7% (active) | –
COC(=O)c1ccc(NC(=O)c2ccc(-c3cccc([N+](=O)[O-])c3)o2)cc1 | 101% | 103% | 82.4% | 94.4% | 97.8% | 95.5% | 96.1% | 100% | 98.4% | 79% | 97.3% | 72.9% | 111% | 94.6% | 105% | 107% | 103% | 88% | – | –
Cn1c(=O)[nH]c(=O)c2nc(CCC(=O)NCCC(=O)O)c(=O)[nH]c21 | 106% | 106% | 89% | 104% | 103% | 105% | – | 103% | 106% | 106% | 99.5% | 86.6% | 106% | 101% | 114% | 109% | 106% | 93.5% | – | –
CCCOc1cc2ccccc2cc1C(=O)Nc1nc(NC)c2c(ccc3nccc32)[nH]1 | -50% (active) | -73.1% (active) | -87.1% (active) | -78.8% (active) | – | -77.3% (active) | – | -84.4% (active) | -60.8% (active) | -78.4% (active) | -71.7% (active) | -88.8% (active) | -65.8% (active) | -90.7% (active) | -92% (active) | -30.2% (active) | -56.1% (active) | -63.8% (active) | – | –
O=C1/C(=C/c2ccc3c(c2)OCO3)SC(=S)N1CCc1ccc(O)cc1 | 93% | 113% | 83.7% | 95.5% | 98.2% | 88% | 91.3% | 104% | 100% | 98.8% | 92.1% | 58.8% | 81.3% | 97.2% | 111% | 56.7% | 87.3% | – | – | –
O=C1c2cc3c(cc2-c2c1c1ccc(F)cc1c(=O)n2CCCNCCO)OCO3 | -41.8% (active) | – | -98.5% (active) | -21.9% (active) | – | -60.5% (active) | -88.3% (active) | -13.8% (active) | -46.1% (active) | -14% (active) | -60.4% (active) | -72.2% (active) | -18.9% (active) | -52.7% (active) | -95.9% (active) | 0.848% (active) | -25% (active) | -7.53% (active) | -41.9% (active) | -82.8% (active)
CCOC(=O)c1csc(NC(=O)COc2cccc(/C=C3\CSc4ccccc4C3=O)c2)n1 | 89% | -34.2% (active) | -33.7% (active) | 81.3% | 54.5% | 64.4% | -93.9% (active) | 89.3% | -49.8% (active) | -36.2% (active) | – | -35.1% (active) | 68.6% | 45.5% | 115% | -61.3% (active) | -50.9% (active) | 2.32% (active) | – | –
CN(C)S(=O)(=O)c1ccc(S(=O)(=O)Nc2cccc(Cl)c2N2CCCCC2)cc1 | 79.9% | 91.8% | 64.2% | 84.9% | 80.7% | 57.8% | 67.4% | 59.9% | 73.8% | 68.2% | 83% | 72.7% | 102% | 75.3% | 103% | 75% | 68.9% | 31.6% | – | –
